Laboratory results as given in PubChem BioAssay (NCI).
About 79,000 compounds went through this panel and 15% of them were active in at least one assay; those are over-represented in the sample as a whole. Calls of active or inactive are those of the source. Rule as the data show it: active = growth inhibition above about 70%; inactive = the rest.

Assays:
[1] = NCI Yeast Anticancer Drug Screen. Data for the rad52 strain (AID 147);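 also: 0% = growth of vehicle-treated control cultures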; conditions: S. cerevisiae rad52 mutant growth inhibition, stronger effect = higher value
Procedure, shortened: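 Genetically altered yeast (DNA damage repair defect) treated with compound; inhibition calculated relative to vehicle.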

[2] = NCI Yeast Anticancer Drug Screen. Data for the wt1 strain (AID 149);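 also: 0% = growth of vehicle-treated wt1 cultures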; conditions: S. cerevisiae wt1 strain (SPY 50644) growth inhibition, stronger effect = higher value
Procedure, shortened: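 Growth inhibition read against vehicle controls after compound exposure of the wt1 yeast strain.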

[3] = NCI Yeast Anticancer Drug Screen. Data for the rad50EPP+ strain (AID 151);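 also: 0% = growth of vehicle-treated control cultures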; conditions: S. cerevisiae rad50 mutant strain, stronger effect = higher value
Procedure, shortened: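 Strain rad50EPP+; compound exposure; % growth inhibition vs vehicle.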

[4] = NCI Yeast Anticancer Drug Screen. Data for the mgt1 strain (AID 153); conditions: S. cerevisiae mgt1 mutant growth inhibition, stronger effect = higher value
Procedure, shortened: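 Read-out: yeast growth inhibition vs vehicle control. Strain mgt1, drawn from a panel altered in DNA damage repair or cell cycle control.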

[5] = NCI Yeast Anticancer Drug Screen. Data for the rad50 strain (AID 155);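 also: 0% = growth of vehicle-only cultures of the same strain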; conditions: S. cerevisiae rad50 strain growth inhibition, stronger effect = higher value
Procedure, shortened: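 Readout: growth inhibition relative to vehicle-treated cultures. Compound exposure was carried out in a genetically defined yeast strain deficient in DNA damage repair.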

[6] = NCI Yeast Anticancer Drug Screen. Data for the mec2-1 strain (AID 157); conditions: S. cerevisiae mec2-1 strain, stronger effect = higher value
Procedure, shortened: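 Cells of the genetically defined mec2-1 yeast strain are incubated with test compound. Inhibition of growth is calculated against vehicle-treated controls.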

[7] = NCI Yeast Anticancer Drug Screen. Data for the rad14 strain (AID 159);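 also: 0% = growth of vehicle-treated control cultures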; conditions: S. cerevisiae rad14 strain growth inhibition, stronger effect = higher value
Procedure, shortened: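 Growth inhibition vs vehicle controls; genetically altered yeast strain (DNA damage repair defect) treated with test compounds.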

[8] = NCI Yeast Anticancer Drug Screen. Data for the sgs1 mgt1 strain (AID 161);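 also: 0% = growth of cultures given vehicle only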; conditions: S. cerevisiae sgs1 mgt1 strain, stronger effect = higher value
Procedure, shortened: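 Test agents were incubated with a DNA-repair-mutant yeast strain. Growth was then read and compared against vehicle-treated controls.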

[9] = NCI Yeast Anticancer Drug Screen. Data for the CLN2oe strain (AID 163);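 also: 0% = growth of vehicle-only control cultures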; conditions: S. cerevisiae CLN2oe strain, stronger effect = higher value
Procedure, shortened: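 Strain altered in cell-cycle control, incubated with compound; growth compared to solvent-treated controls.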

[10] = NCI Yeast Anticancer Drug Screen. Data for the cln2 rad14 strain (AID 165);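 also: 0% = growth equal to vehicle treated cultures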; conditions: S. cerevisiae cln2 rad14 strain, stronger effect = higher value
Procedure, shortened: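 The screen exposed genetically defined yeast (cln2 rad14) to test compounds and scored growth inhibition relative to vehicle-treated controls.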

[11] = NCI Yeast Anticancer Drug Screen. Data for the bub3 strain (AID 167); conditions: S. cerevisiae bub3 mutant strain, stronger effect = higher value
Procedure, shortened: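 Readout: yeast growth inhibition, expressed relative to vehicle-only wells. The test organism is a mutant strain from a panel with lesions in DNA repair or checkpoint genes.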

[12] = NCI Yeast Anticancer Drug Screen. Data for the wt2 strain (AID 169);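 also: 0% = growth of vehicle-treated yeast cultures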; conditions: S. cerevisiae wt2 strain growth inhibition, stronger effect = higher value
Procedure, shortened: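 Steps: yeast strain treated with compound; growth recorded; inhibition calculated relative to cultures given vehicle alone.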

[13] = NCI Yeast Anticancer Drug Screen. Data for the mlh1 strain (AID 171);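 also: 0% = growth of vehicle-treated control cultures of the same strain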; conditions: S. cerevisiae mlh1 strain growth inhibition, stronger effect = higher value
Procedure, shortened: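 Yeast screen: mutant strain plus compound, growth scored against vehicle control wells.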

[14] = NCI Yeast Anticancer Drug Screen. Data for the sgs1 strain (AID 173);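 also: 0% = growth of vehicle-only control cultures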; conditions: S. cerevisiae sgs1 mutant, stronger effect = higher value
Procedure, shortened: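 Inhibition of yeast growth served as the measure. The mutant strain was treated with each compound, and growth was normalised to cultures receiving vehicle alone.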

[15] = NCI Yeast Anticancer Drug Screen. Data for the mlh1 rad18 strain (AID 175); conditions: S. cerevisiae mlh1 rad18 strain growth inhibition, stronger effect = higher value
Procedure, shortened: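 Compound-treated yeast growth, normalised to vehicle controls. Strain bears defined DNA repair mutations.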

[16] = NCI Yeast Anticancer Drug Screen. Data for the rad18 strain (AID 177); conditions: S. cerevisiae rad18 mutant growth inhibition, stronger effect = higher value
Procedure, shortened: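 Inhibition values reflect reduced yeast growth compared with vehicle-treated controls, using a strain engineered with a DNA damage repair defect.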

[17] = at 5.0 µM (retest, dose inferred, filed as 0.5)
[18] = at 50.0 µM (retest, dose inferred, filed as 5.0)

Measured: growth inhibition

COC(=O)c1ccccc1N=NNc1cccc(SC)c1
active: [1]; at 33.0 µM 89% | [1]; at 100.0 µM 88% | [2]; at 33.0 µM 90% | [2]; at 100.0 µM 88% | [4]; at 33.0 µM 92% | [4]; at 100.0 µM 88% | [5]; at 33.0 µM 93% | [5]; at 50.0 µM 86.8% | [5]; at 100.0 µM 87% | [6]; at 33.0 µM 93% | [6]; at 50.0 µM 85.7% | [6]; at 100.0 µM 89% | [7]; at 33.0 µM 93% | [7]; at 100.0 µM 87% | [8]; [18] 94% | [8]; at 50.0 µM 88.8% | [9]; at 33.0 µM 93% | [9]; at 100.0 µM 85% | [10]; [18] 87% | [10]; at 50.0 µM 86% | [11]; at 33.0 µM 94% | [11]; [18] 87% | [11]; at 50.0 µM 85.9% | [11]; at 100.0 µM 89% | [12]; at 33.0 µM 93% | [12]; at 100.0 µM 89% | [13]; at 33.0 µM 94% | [13]; at 100.0 µM 88% | [14]; at 33.0 µM 93% | [14]; at 100.0 µM 84% | [15]; at 50.0 µM 85.2% | [16]; at 33.0 µM 94% | [16]; at 100.0 µM 89%
inactive: [1]; at 1.2 µM 11% | [1]; at 3.7 µM 13% | [1]; at 11.0 µM 23% | [2]; at 1.2 µM -14% | [2]; at 3.7 µM -31% | [2]; at 11.0 µM -27% | [3]; at 1.2 µM 9% | [3]; at 3.7 µM 21% | [3]; at 11.0 µM 39% | [3]; at 33.0 µM 47% | [3]; at 100.0 µM 36% | [4]; at 1.2 µM -16% | [4]; at 3.7 µM -18% | [4]; at 11.0 µM -3% | [5]; at 1.2 µM 12% | [5]; at 3.7 µM 16% | [5]; [17] 30% | [5]; at 11.0 µM 28% | [5]; [18] 41% | [6]; at 1.2 µM 1% | [6]; at 3.7 µM 9% | [6]; [17] 40% | [6]; at 11.0 µM 19% | [6]; [18] 39% | [7]; at 1.2 µM -11% | [7]; at 3.7 µM -21% | [7]; at 11.0 µM -6% | [8]; [17] 1% | [9]; at 1.2 µM -17% | [9]; at 3.7 µM 12% | [9]; at 11.0 µM -9% | [10]; [17] 42% | [11]; at 1.2 µM 12% | [11]; at 3.7 µM 6% | [11]; [17] 3% | [11]; at 11.0 µM 25% | [12]; at 1.2 µM -11% | [12]; at 3.7 µM -18% | [12]; at 11.0 µM 8% | [13]; at 1.2 µM 2% | [13]; at 3.7 µM 4% | [13]; at 11.0 µM 17% | [14]; at 1.2 µM -6% | [14]; at 3.7 µM -13% | [14]; at 11.0 µM 16% | [15]; [17] 21% | [15]; [18] 36% | [16]; at 1.2 µM -10% | [16]; at 3.7 µM -13% | [16]; at 11.0 µM 11%

O=C1c2ccccc2N2OC3(N4CCCC4)CCCCC3C12c1ccccc1 (stereo unspecified)
active: [1]; at 100.0 µM 98% | [2]; at 100.0 µM 98% | [3]; at 100.0 µM 99% | [4]; at 100.0 µM 98% | [5]; at 50.0 µM 84.6% | [5]; at 100.0 µM 97% | [6]; at 100.0 µM 98% | [7]; at 100.0 µM 98% | [8]; at 50.0 µM 74.7% | [9]; at 100.0 µM 98% | [11]; [18] 92% | [11]; at 50.0 µM 79.7% | [11]; at 100.0 µM 98% | [12]; at 100.0 µM 88% | [13]; at 100.0 µM 98% | [14]; at 100.0 µM 98%
inactive: [1]; at 1.2 µM -4% | [1]; at 3.7 µM 1% | [1]; at 11.0 µM 10% | [1]; at 33.0 µM 17% | [2]; at 1.2 µM 6% | [2]; at 3.7 µM -9% | [2]; at 11.0 µM 16% | [2]; at 33.0 µM 36% | [3]; at 1.2 µM -33% | [3]; at 3.7 µM -38% | [3]; at 11.0 µM -28% | [3]; at 33.0 µM 35% | [4]; at 1.2 µM -18% | [4]; at 3.7 µM -7% | [4]; at 11.0 µM -24% | [4]; at 33.0 µM -13% | [5]; at 1.2 µM 5% | [5]; at 3.7 µM -5% | [5]; [17] -35% | [5]; at 11.0 µM 7% | [5]; at 33.0 µM 19% | [5]; [18] -14% | [6]; at 1.2 µM -19% | [6]; at 3.7 µM -7% | [6]; [17] 1% | [6]; at 11.0 µM -25% | [6]; at 33.0 µM -1% | [6]; [18] 23% | [6]; at 50.0 µM 24.9% | [7]; at 1.2 µM -23% | [7]; at 3.7 µM -20% | [7]; at 11.0 µM -27% | [7]; at 33.0 µM -17% | [8]; [17] -9% | [8]; [18] -18% | [9]; at 1.2 µM -9% | [9]; at 3.7 µM -12% | [9]; at 11.0 µM -10% | [9]; at 33.0 µM 4% | [10]; [17] 16% | [10]; [18] 33% | [10]; at 50.0 µM 1.8% | [11]; at 1.2 µM -19% | [11]; at 3.7 µM -13% | [11]; [17] -6% | [11]; at 11.0 µM -2% | [11]; at 33.0 µM 40% | [12]; at 1.2 µM -18% | [12]; at 3.7 µM -17% | [12]; at 11.0 µM -14% | [12]; at 33.0 µM -8% | [13]; at 1.2 µM -46% | [13]; at 3.7 µM -44% | [13]; at 11.0 µM -41% | [13]; at 33.0 µM -10% | [14]; at 1.2 µM -1% | [14]; at 3.7 µM 5% | [14]; at 11.0 µM 7% | [14]; at 33.0 µM 61% | [15]; [17] -33% | [15]; [18] 35% | [15]; at 50.0 µM 18.8%
